According to PubChem BioAssay AID1035475 (Broad Institute, 2014):
Entries with a potency or affinity are not part of this list. Inconclusive results are not listed. Calls of active or inactive are those of the source.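 Rule for the calls: active = fluorescent signal drops by 40% or more, counted as a hit; inconclusive = no clear call, values can overlap the other calls; inactive = the rest, including any activity in the opposite direction.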

experiment: blockers of FN fibrillogenesis by fibroblasts – AH1F cells, Alexa488-FN fluorescence, cherry-picks, dose response (AID 1035475); settings: Alexa488-fibronectin deposition fluorescence, overnight; series mostly up to 35 µM;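 note: AH1F fibroblasts incorporating labeled fibronectin into their extracellular matrix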

Question: Which outcome does the source give for `CCc1ccc(NC(=O)CSc2nnc(-c3ccco3)o2)cc1` here?
Answer: The outcome was “inactive”.

Question: Which outcome does the source give for `C[C@H]1CN([C@@H](C)CO)C(=O)c2cc(-c3ccccc3)cnc2O[C@@H]1CN(C)Cc1ccccc1` here?
Answer: Its outcome is “inactive”.

Question: With `C[C@H](O)C#Cc1ccc2c(c1)O[C@H](CN(C)C)[C@@H](C)CN([C@@H](C)CO)S2(=O)=O` as the compound, how does the outcome read?
Answer: The outcome was “inactive”.

Question: For `COC(=O)C[C@@H]1CC[C@@H]2[C@H](COc3ccc(NC(=O)Cc4cccs4)cc3C(=O)N2C)O1`, which outcome is on record?
Answer: The outcome was “inactive”.

Question: Which outcome does the source give for `C[C@@H]1CN([C@@H](C)CO)C(=O)c2cc(NC(=O)CCCN(C)C)ccc2O[C@@H]1CN(C)Cc1ccc(-c2ccccc2)cc1` here?
Answer: Its outcome is “inactive”.

Question: Which outcome does the source give for `CN(C)C(=O)c1ccc(-c2ccc3c(c2)[C@@H]2[C@@H](CCN2C(=O)c2ccc(F)cc2)[C@@H](CO)N3C)cc1` here?
Answer: The outcome was “inactive”.

Question: For `COc1cccc(-c2ccc3c(c2)[C@@H]2[C@@H](CCN2S(=O)(=O)c2cccc(OC)c2)[C@@H](CO)N3)c1`, which outcome is on record?
Answer: Its outcome is “inactive”.

Question: With `NC(=O)C1=C[C@H](c2coc3ccccc3c2=O)C[C@H](OCCCCO)O1` as the compound, how does the outcome read?
Answer: The outcome was “inactive”.

Question: Which outcome does the source give for `Cc1cc(C)c(S(=O)(=O)Nn2cnnc2)c(C)c1` here?
Answer: The outcome was “inactive”.

Question: Which outcome does the source give for `COc1cccc(CN2CCN(C(=O)c3ccc(-c4ccccc4)cc3)CC2)c1OC` here?
Answer: Its outcome is “inactive”.

Question: Which outcome does the source give for `O=C(OCC(O)C(O)COC(=O)c1ccccc1)c1ccccc1` (stereo not drawn) here?
Answer: The outcome was “inactive”.

Question: With `C[C@H]1CN([C@@H](C)CO)C(=O)c2cc(-c3ccccc3)cnc2O[C@@H]1CN(C)C(=O)c1cccc(F)c1` as the compound, how does the outcome read?
Answer: The outcome was “inactive”.

Question: Which outcome does the source give for `C[C@H]1CN([C@@H](C)CO)C(=O)c2cc(NC(=O)CCCN(C)C)ccc2O[C@H]1CN(C)Cc1ccc(-c2ccccc2)cc1` here?
Answer: The outcome was “inactive”.
